For 15 compounds, Potency results are on record in PubChem BioAssay (NCATS).

Molecules are shown by their SMILES. A number with no mark means an inactive call. The rule behind the calls is not given here. Bounds are passed on as bounds.
Potency is the fitted concentration of half-maximal effect.

In the experiment the test system is HIV-1 nucleocapsid protein NCp7 (binding to TG oligonucleotide). As to the kind of experiment: HIV Nucleocapsid (AID 346).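 Note: potency is for inhibitors that block NC binding and lower polarization.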 Conditions: HIV-1 NC / fluorescein-TGTGTGTG probe, fluorescence polarization. The method, boiled down:
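Inhibition of nucleocapsid binding to single-stranded 5'-TGTGTGTG probe (10 nM) was measured by fluorescence polarization after 1 hr at room temperature with 100 nM protein under high-salt, zinc-containing, reducing conditions.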
Background: Polarisation of emitted light reports the rotation of a fluorescent probe.
Take `COc1ncc2nc(-c3cn(C)c4ccccc34)c(=O)n(C[C@H]3CCCO3)c2n1`: the Potency is greater than 20 µM.
With `O=c1c(-c2cccs2)nc2cnc(Oc3ccccc3)nc2n1C1CC1` the figure was greater than 20 µM.
In the case of `CC(C)NC(=O)N1CCCC2(CCN(C(=O)c3csnn3)CC2)C1`, the Potency was greater than 20 µM.
With `O=S(=O)(c1ccccc1)N1CCC[C@@]2(CCN(Cc3ccccc3)C2)C1`, the Potency is greater than 20 µM.
The same measure for `COc1ccc(-c2nc3cnc(OC)nc3n(CCC#N)c2=O)cc1`: greater than 20 µM; for `COc1ccc(NC(=O)N2CC3(CCN(C(C)=O)CC3)C2)cc1`: greater than 20 µM.
The same measure for `COc1ccccc1-c1cc(NCc2ccccc2)ncn1`: greater than 20 µM; for `CN(C)c1ccc(-c2cc(N(C)Cc3ccco3)ncn2)cc1`: greater than 20 µM; for `Cc1nc2cnc(OCc3ccccc3)nc2n(C)c1=O`: greater than 20 µM.
On to `Cc1cnc(CNc2nc(-c3ccccc3C(F)(F)F)nc3ccccc23)cn1`, for which the Potency is greater than 20 µM.
For the compound `CC(=O)N1CCC[C@@]2(CCN(Cc3cc(C(F)(F)F)cc(C(F)(F)F)c3)C2)C1`, the Potency is greater than 20 µM.
With `O=c1c(CCc2ccccc2)nc2cnc(N3CCNCC3)nc2n1C1CC1` the figure was greater than 20 µM.
With `Cc1noc(C)c1-c1ccc2ncnc(N3CCC(C(=O)O)CC3)c2c1` the figure was greater than 20 µM.
With `CN(C)C(=O)c1ccc(-c2nccc(NCc3cccnc3)n2)cc1` the figure was greater than 20 µM; with `Cn1cc(-c2nc3cnc(Oc4ccccc4)nc3n(Cc3cccs3)c2=O)c2ccccc21`, greater than 20 µM.
